Records with an inconclusive call do not appear. Entries that show only a call come without a potency. Active and inactive are the calls of the source. Unless noted, the call rests on the fitted dose curve.
test: qHTS assay to identify small molecule agonists of the hypoxia (HIF-1) signaling pathway - cell viability counter screen (AID 1224844); details: HRE-bla ME-180 viability, CellTiter-Glo luminescence, 17 h; series mostly up to 76.8 µM; further: nearly all actives have a fitted effect of over 50% in size; further: potency means the concentration at half of the fitted maximal effect
Summary of the method: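 Viability counter screen: HRE-bla ME-180 cells plated 5 hrs before compound addition, treated 17 hrs at 37C and 5% CO2, then CellTiter-Glo added after the FRET reporter read; luminescence after 30 min.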

Row | SMILES | Potency
1 | CC(=O)CCC(C)=O | inactive
2 | Cc1ccccc1C(=O)Nc1cccc(OC(C)C)c1 | 27.5 µM (active)
3 | CCCC(Cn1cncn1)c1ccc(Cl)cc1Cl (centres undefined) | inactive
4 | CCc1ccc(C(=O)NN(C(=O)c2cc(C)cc(C)c2)C(C)(C)C)cc1 | inactive
5 | CCO[C@H]1O[C@@H]2OC3(C)CC[C@H]4[C@H](C)CC[C@@H]([C@H]1C)[C@@]24OO3 | inactive
6 | c1cc2ccc3cccc4ccc(c1)c2c34 | inactive
7 | CC(C)N(CCC(C(N)=O)(c1ccccc1)c1ccccn1)C(C)C (centres undefined) | inactive
8 | C#CCOC(C(=O)OCCN(C)C)(c1ccccc1)c1ccccc1 | inactive
9 | c1ccc(C2CC2)c(OCC2=NCCN2)c1 | inactive
10 | Clc1cccc(SC2CCNCC2)n1 | inactive
11 | CCCCCCCCCCOC(=O)c1ccccc1C(=O)OCCCCCCCCCC | inactive
12 | [O-][Cl+]O | inactive
13 | c1ccc(CN2CCNCC2)cc1 | inactive
14 | OCCCBr | inactive
15 | C/C(=C\c1ccccc1)[N+](=O)[O-] | 38.9 µM (active)
16 | CNP(=O)(OC)Oc1ccc(C(C)(C)C)cc1Cl (centres undefined) | inactive
17 | CN(C)c1ccc(N(C)C)cc1 | inactive
18 | Brc1ccc(Oc2ccccc2)cc1 | inactive
19 | NCCCNCCCN | inactive
20 | BrCC(Br)C1CCC(Br)C(Br)C1 (centres undefined) | inactive
21 | C=CCN1CC[C@]23c4c5ccc(O)c4O[C@H]2C(=O)CC[C@@]3(O)[C@H]1C5 | inactive
22 | CN1[C@@H]2CC[C@H]1CC(OC(=O)c1cc(Cl)cc(Cl)c1)C2 (some centres undefined) | inactive
23 | C=COC(C)=O | inactive
24 | CCCCCC[N+](=O)[O-] | inactive
25 | COc1c(C(C)(C)C)cc([N+](=O)[O-])c(C)c1[N+](=O)[O-] | inactive

test: qHTS assay to identify small molecule agonists of H2AX (AID 1224845; active means well fitted activation curve with a large enough effect in the signal ratio in the repeat runs, not every such curve was filed as active; the % refers to the signal ratio); details: CHO-K1 phospho-H2AX Ser139 HTRF, 3 h; series mostly up to 154 µM
Summary of the method: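 Phospho-H2AX Ser139 measured by HTRF (ex 320 nm; em 665 and 620 nm) after 24 hr antibody incubation. Compounds, 15 concentrations, 0.76% DMSO, were applied to CHO-K1 cells for 3hr at 37C before lysis.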

Row | SMILES | Potency | activation (H2AX phosphorylation)
26 | CC(=O)CCC(C)=O | inactive | –
27 | Cc1ccccc1C(=O)Nc1cccc(OC(C)C)c1 | inactive | –
28 | CCCC(Cn1cncn1)c1ccc(Cl)cc1Cl (centres undefined) | inactive | –
29 | CCc1ccc(C(=O)NN(C(=O)c2cc(C)cc(C)c2)C(C)(C)C)cc1 | inactive | –
30 | BrCCCCBr | inactive | –
31 | CC(C)N(CCC(C(N)=O)(c1ccccc1)c1ccccn1)C(C)C (centres undefined) | inactive | –
32 | C#CCOC(C(=O)OCCN(C)C)(c1ccccc1)c1ccccc1 | inactive | –
33 | c1ccc(C2CC2)c(OCC2=NCCN2)c1 | inactive | –
34 | Clc1cccc(SC2CCNCC2)n1 | inactive | –
35 | CCCCCCCCCCOC(=O)c1ccccc1C(=O)OCCCCCCCCCC | inactive | –
36 | [O-][Cl+]O | inactive | –
37 | c1ccc(CN2CCNCC2)cc1 | inactive | –
38 | OCCCBr | inactive | –
39 | CNP(=O)(OC)Oc1ccc(C(C)(C)C)cc1Cl (centres undefined) | inactive | –
40 | O=C(CBr)Nc1ccc(Cl)cc1C(=O)c1ccccc1F | inactive | –
41 | Brc1ccc(Oc2ccccc2)cc1 | inactive | –
42 | NCCCNCCCN | inactive | –
43 | BrCC(Br)C1CCC(Br)C(Br)C1 (centres undefined) | inactive | –
44 | C=C(C#N)CCC#N | inactive | –
45 | C=CCN1CC[C@]23c4c5ccc(O)c4O[C@H]2C(=O)CC[C@@]3(O)[C@H]1C5 | inactive | –
46 | O=[N+]([O-])C(Br)(CO)CO | inactive | –
47 | CCCCCCC#N | inactive | –
48 | CO[C@@H]1[C@H](OC(=O)NC(=O)CCl)CC[C@]2(CO2)[C@H]1[C@@]1(C)O[C@@H]1CC=C(C)C | – | 1.5% [at 31.6 µM] (inactive)
49 | CN1[C@@H]2CC[C@H]1CC(OC(=O)c1cc(Cl)cc(Cl)c1)C2 (some centres undefined) | inactive | –
50 | C=COC(C)=O | inactive | –
51 | CN1C(=O)NC(=O)C(C)(C2=CCCCC2)C1=O (centres undefined) | inactive | –
52 | CCCCCC[N+](=O)[O-] | inactive | –
53 | O=C(NC(=O)c1c(F)cccc1F)Nc1ccc(OC(F)(F)C(F)OC(F)(F)F)c(Cl)c1 (centres undefined) | inactive | –
54 | COc1c(C(C)(C)C)cc([N+](=O)[O-])c(C)c1[N+](=O)[O-] | inactive | –

From PubChem BioAssay (Tox21)
